# The entries come from a sample that favours the strongest signals as a whole.
# B1: F17fG (Escherichia coli), Q9RH91 (protein)
# chain: MTNFYKVFLAVFILVCCNISHAAVSFIGSTENDVGPSQGSYSSTHAMDNLPFVYNTGHNIGYQNANVWRISGGFCVGLDGKVDLPVVGSLDGQSIYGLTEEVGLLIWMGDTNYSRGTAMSGNSWENVFSGWCVGNYVSTQGLSVHVRPVILKRNSSAQYSVQKTSIGSIRMRPYNGSSAGSVQTTVNFSLNPFTLNDTVTSCRLLTPSAVNVSLAAISAGQLPSSGDEVVAGTTSLKLQCDAGVTVWATLTDATTPSNRSDILTLTGASTATGVGLRIYKNTDSTPLKFGPDSPVKGNENQWQLSTGTETSPSVRLYVKYVNTGEGINPGTVNGISTFTFSYQ
# B2: exo-alpha-sialidase (Propionibacterium acnes), Q6A7G1 (protein)
# chain: GSHMSGRAPAPVAATTQPKLVTGDITSTDQSGTNLFFGKKIVRNARGAIMKVDRTWPAAVPAPLPDVRADSSTRMLLGPVVDLAVNEHPEGVFYRIPALATASNGDLLASYDLRPGSAGDAPNPNSIVQRRSRDNGRTWGPQTVIHAGTPGRRKVGYSDPSYLVDPATGRILNFHVKSYDRGFATSEVGTDPDDRHVLHAEVSTSTDNGHTWTHRDITREITSDPTTRTRFVASGQGIALLHGPHAGRLIAQMTVRNSVGQQAQSIYSDDHGITWHAGNPVGRMMDENKVVELSDGTLMLNSRDAARSGRRKVAYSQDGGLTWGPVKLVDDLIDPTNNAQIIRAYPNARAGSAKARILLFTNARNATERVNGTLSVSCDDGRTWVSHQTYMPGEVGYTTAAVQSDGALGVLWERDGIRYSTIPMGWLNSVCPLAPSGRPTSGKPTSGTSLPPTAT
# What was measured:
# Assay in all cases: glycan array binding signal (z-score within array); higher = stronger binding
# Conditions in all cases: glycan notation: IUPAC condensed, linker removed
# [1] = target: Fuc(a1-2)Gal(b1-3)GalNAc(b1-4)[Neu5Ac(a2-3)]Gal(b1-4)Glc
# Method in brief: (§1)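 Arrays were curated from the Consortium for Functional Glycomics database, 3228 in total, and kept only where the protein sequence was available. Binding is expressed as a within-array Z-score. This score was averaged across arrays of the same protein sequence at different concentrations or buffers and across linkers, and negative values can be read as non-binding.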
# [2] = target: Fuc(a1-2)Gal(b1-4)GlcNAc
# Method in brief: as §1
# [3] = target: Fuc(a1-2)[Gal(a1-4)]Gal(b1-4)GlcNAc
# Method in brief: as §1
# [4] = target: Fuc(a1-3)[Gal(b1-4)]GlcNAc(b1-4)Gal(b1-4)[Fuc(a1-3)]GlcNAc
# Method in brief: as §1
# [5] = target: Fuc(a1-3)[Gal3S(b1-4)]GlcNAc
# Method in brief: as §1
# [6] = target: Fuc(a1-4)GlcNAc
# Method in brief: as §1
# [7] = target: Gal(b1-3)GlcNAc(b1-3)Gal(b1-4)GlcNAc
# Method in brief: as §1
# [8] = target: Gal3S(b1-3)[Fuc(a1-4)]GlcNAc
# Method in brief: as §1
# [9] = target: Gal3S6S(b1-4)GlcNAc
# Method in brief: as §1
# [10] = target: Gal4S6S(b1-4)GlcNAc
# Method in brief: as §1
# [11] = target: GlcNAc(a1-3)Gal(b1-4)GlcNAc
# Method in brief: as §1
# [12] = target: GlcNAc(a1-6)Gal(b1-4)GlcNAc
# Method in brief: as §1
# [13] = target: GlcNAc(b1-3)Gal
# Method in brief: as §1
# [14] = target: GlcNAc(b1-3)Gal(b1-3)GalNAc
# Method in brief: as §1
# [15] = target: GlcNAc(b1-3)Gal(b1-4)Glc
# Method in brief: as §1
# [16] = target: GlcNAc(b1-3)[GlcNAc(b1-6)]Gal(b1-4)GlcNAc
# Method in brief: as §1
# [17] = target: GlcNAc(b1-3)[GlcNAc(b1-6)]GlcNAc(b1-4)GlcNAc
# Method in brief: as §1
# [18] = target: Man(a1-2)Man(a1-3)[Man(a1-6)]Man(a1-6)[Man(a1-2)Man(a1-3)]Man(b1-4)GlcNAc(b1-4)GlcNAc
# Method in brief: as §1
# [19] = target: Neu5Ac(a2-3)Gal(b1-4)[Fuc(a1-3)]GlcNAc(b1-3)Gal(b1-4)GlcNAc
# Method in brief: as §1
# [20] = target: Neu5Gc(a2-3)Gal(b1-3)[Fuc(a1-4)]GlcNAc
# Method in brief: as §1
# [21] = target: Neu5Gc(a2-3)Gal(b1-4)GlcNAc
# Method in brief: as §1
# [22] = target: Fuc(a1-2)Gal(b1-4)Glc
# Method in brief: as §1
# [23] = target: Fuc(a1-2)Gal(b1-4)Glc6S
# Method in brief: as §1
# [24] = target: Fuc(a1-2)[GalNAc(a1-3)]Gal(b1-3)GlcNAc
# Method in brief: as §1
# [25] = target: Gal(a1-2)Gal
# Method in brief: as §1
# [26] = target: Gal(a1-3)Gal(b1-4)GlcNAc(b1-3)GalNAc
# Method in brief: as §1
# [27] = target: Gal(a1-4)Gal(b1-4)Glc
# Method in brief: as §1
# [28] = target: Gal(a1-4)Gal(b1-4)GlcNAc(b1-3)Gal(b1-4)Glc
# Method in brief: as §1
# [29] = target: Gal(b1-3)GlcNAc(b1-3)Gal(b1-3)GlcNAc
# Method in brief: as §1
# [30] = target: Gal(b1-4)GlcNAc(a1-6)Gal(b1-4)GlcNAc
# Method in brief: as §1
# [31] = target: Gal3S(b1-3)GalNAc
# Method in brief: as §1
# [32] = target: Gal3S(b1-4)GlcNAc
# Method in brief: as §1
# [33] = target: Neu5Ac(a2-3)Gal(b1-3)GalNAc
# Method in brief: as §1
# [34] = target: Neu5Ac(a2-3)Gal(b1-3)GalNAc(b1-4)[Neu5Ac(a2-3)]Gal(b1-4)Glc
# Method in brief: as §1
# [35] = target: Neu5Ac(a2-3)Gal(b1-3)GalNAc6S
# Method in brief: as §1
# [36] = target: Neu5Ac(a2-3)Gal(b1-3)GlcNAc(b1-3)GalNAc
# Method in brief: as §1
# [37] = target: Neu5Ac(a2-3)Gal(b1-3)[Fuc(a1-4)]GlcNAc(b1-3)Gal(b1-3)[Fuc(a1-4)]GlcNAc
# Method in brief: as §1
# [38] = target: Neu5Ac(a2-3)Gal(b1-3)[Neu5Ac(a2-6)]GalNAc
# Method in brief: as §1
# [39] = target: Neu5Ac(a2-3)Gal(b1-4)GlcNAc(b1-6)[Neu5Ac(a2-3)Gal(b1-3)]GalNAc
# Method in brief: as §1
# [40] = target: Neu5Ac(a2-3)[Neu5Ac(a2-6)]GalNAc
# Method in brief: as §1
# [41] = target: Neu5Ac(a2-6)GalNAc
# Method in brief: as §1
# [42] = target: Neu5Ac(a2-6)GlcNAc(b1-4)GlcNAc
# Method in brief: as §1
# [43] = target: Neu5Gc(a2-3)Gal(b1-4)[Fuc(a1-3)]GlcNAc
# Method in brief: as §1
binder,measurement,setting,value
B1,glycan array binding signal (z-score),[1],-0.197
same,glycan array binding signal (z-score),[2],-0.322
same,glycan array binding signal (z-score),[3],-0.127
same,glycan array binding signal (z-score),[4],-0.238
same,glycan array binding signal (z-score),[5],-0.234
same,glycan array binding signal (z-score),[6],-0.38
same,glycan array binding signal (z-score),[7],-0.3
same,glycan array binding signal (z-score),[8],-0.253
same,glycan array binding signal (z-score),[9],0.156
same,glycan array binding signal (z-score),[10],0.026
same,glycan array binding signal (z-score),[11],-0.323
same,glycan array binding signal (z-score),[12],-0.364
same,glycan array binding signal (z-score),[13],5.09
same,glycan array binding signal (z-score),[14],5.89
same,glycan array binding signal (z-score),[15],4.83
same,glycan array binding signal (z-score),[16],6.97
same,glycan array binding signal (z-score),[17],0.169
same,glycan array binding signal (z-score),[18],-0.263
same,glycan array binding signal (z-score),[19],-0.23
same,glycan array binding signal (z-score),[20],-0.305
same,glycan array binding signal (z-score),[21],-0.278
B2,glycan array binding signal (z-score),[1],-0.338
same,glycan array binding signal (z-score),[22],-0.361
same,glycan array binding signal (z-score),[23],-0.256
same,glycan array binding signal (z-score),[24],-0.343
same,glycan array binding signal (z-score),[4],-0.311
same,glycan array binding signal (z-score),[25],-0.331
same,glycan array binding signal (z-score),[26],-0.36
same,glycan array binding signal (z-score),[27],-0.366
same,glycan array binding signal (z-score),[28],-0.337
same,glycan array binding signal (z-score),[29],-0.354
same,glycan array binding signal (z-score),[30],-0.353
same,glycan array binding signal (z-score),[31],-0.343
same,glycan array binding signal (z-score),[32],-0.268
same,glycan array binding signal (z-score),[33],3.6
same,glycan array binding signal (z-score),[34],6.27
same,glycan array binding signal (z-score),[35],3.54
same,glycan array binding signal (z-score),[36],3.71
same,glycan array binding signal (z-score),[37],0.022
same,glycan array binding signal (z-score),[38],3.45
same,glycan array binding signal (z-score),[39],4.39
same,glycan array binding signal (z-score),[40],4.53
same,glycan array binding signal (z-score),[41],-0.072
same,glycan array binding signal (z-score),[42],3.52
same,glycan array binding signal (z-score),[43],-0.196

# Source: the supplement of paper PMC8728848
